Screens from PubChem.
TGFb inhibitor: blocks TGF-b signaling. Potency, µM (top dose mostly 46.1 µM), without a hit: at the top dose activity, negative = inhibition, most hits filed as inhibitors. HepG2 CAGA-GFP TGF-b/SMAD3 reporter, GFP fluorescence, 18 h; TGF-beta stimulated, 500 pg/mL final. actives 1.2% (n = 410,000). AID 588855; also: potency is read from the fitted curve at half-maximal effect; % is scaled to controls: 0 for no effect and ±100 for the full control effect; nearly all actives have a fitted effect of over 65% in size
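Cell-based qHTS in HEPG2 carrying a CAGA-GFP Smad reporter; compounds added before 500 pg/mL final TGF-beta, 18 h incubation at 37 degrees C, GFP fluorescence quantified per cell by imaging cytometry.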
Giardia kill: Giardia lamblia killing; Giardia lamblia trophozoite viability; activity change, % at 7.66 µM, hits read low; actives 0.15% (n = 340,000); AID 540267; in the data active = activity change below about -80%; inconclusive = between about -30% and that limit;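 also: parasites exposed to compound for two days anaerobically before the ATP read; % is scaled to controls: 0 for no effect and ±100 for the full control effect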
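Each well holds 100 Giardia trophozoites and compound. After two days (48 hrs) at 37 deg C in anaerobic conditions, ATP is quantified by luminescence.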
IL1B secr inh: inflammasome signaling inhibition, IL-1 beta readout; actives 4.7% (n = 360,000); activity change, % at 57.5 µM; THP-1 LPS/ATP IL-1B secretion, AlphaLISA, 16 h; hits give low values; in the data active = activity change below about -50%; inconclusive = mostly about -30% to -49%; also: % is scaled to controls: 0 for no effect and ±100 for the full control effect
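Secreted IL-1B measured by AlphaLISA bead assay after 16 h compound exposure of THP-1 cells; compounds (final up to 57.5 uM) added 1 h before LPS (250 ng/mL) and ATP (1.25 mM) stimulation; lower signal means less secretion.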
HepG2 tox: HepG2 cytotoxicity, counter-screen for TGF-b inhibitors. HepG2 CAGA-GFP viability, ATP luminescence, 18 h. Potency, µM (top dose mostly 46.1 µM), for inactives: at the highest dose activity change, negative = cytotoxicity, hits mostly cytotoxic. actives 0.76% (n = 410,000). AID 588856; also: potency is read from the fitted curve at half-maximal effect
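HepG2 CAGA-GFP cells (1000/well, DMEM with 1% FBS) received compound, then TGF-beta at 500 pg/mL final, and were incubated 18 hours at 37 degrees C. Viability was read by CellTiter-Glo luminescence. Media-only wells were set as complete cell-killing and DMSO as no toxicity.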
HT1080NT lethal: kills 2HG-producing HT-1080-NT fibrosarcoma cells. HT-1080-NT fibrosarcoma viability, CellTiter-Glo ATP luminescence, 48 h. Potency, µM (series often up to 46.1 µM), inactives show at the top dose activity, negative = less viability, actives largely listed as cytotoxic. actives 1.6% (n = 360,000). AID 686970;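 also: NT is the 2HG producing partner of a matched IDH1 knockdown line; potency is read from the fitted curve at half-maximal effect; 0% = DMSO-treated cells and -100% = media-only wells without cells; nearly all actives have a fitted effect of over 55% in size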
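Read-out is CellTiter-Glo luminescence after 10 minutes at room temperature, following 48 hours' compound treatment of HT-1080-NT cells (750 cells/well, RPMI, 5% FBS, 37 degrees C).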
HT1080 IDH1KD tx: HT-1080 IDH1 knockdown cell toxicity (counter line). HT-1080 IDH1 knockdown viability, ATP luminescence, 48 h. Potency, µM (doses to about 46.1 µM), inactives show top-dose activity, negative = toxicity, most hits filed as cytotoxic. actives 2% (n = 360,000);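 also: potency is read from the fitted curve at half-maximal effect; 0% = DMSO wells and -100% = cell-free medium wells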
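% activity derives from luminescence (CellTiter-Glo), normalised to DMSO and no-cell wells. HT-1080-IDH1KD cells, 750/well, had 48 h compound exposure at 37 °C.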
* = called active by the depositor; i = inactive; u = inconclusive; x = no result shown. Only some compounds are listed: those with a hit (about 6.5% of all), similar ones and a draw of the others. Unless noted, calls follow the shape of the dose curve; as a rule, active = well fitted curve in the direction sought with a large enough effect; inconclusive = small, poorly fitted or top-dose-only effect, or another doubt; inactive = no such curve, though single readings can be large; an effect the other way counts as inactive or inconclusive.

SMILES	TGFb inhibitor	Giardia kill	IL1B secr inh	HepG2 tox	HT1080NT lethal	HT1080 IDH1KD tx
CC1SC(=S)N(c2ccc(N(C)C)cc2)C1=O (stereo not drawn)	16µM*	-23	-8	-75%	-1%	u
Cc1ccc(NC(=O)CCl)c(C)c1	15%	1	-99*	-14%	u	u
Cc1ccc(NC(=O)CCCCCC2NC(=O)NC2C)cc1 (stereo not drawn)	0%	-2	-95*	-8%	3%	-6%
Clc1cccc(CNc2ccn3nc(-c4cccc(Cl)c4)cc3n2)c1	u	x	-51*	-64%	u	u
O=C(C[C@H]1C/C=C\C[C@H](NC(=O)OCC2c3ccccc3-c3ccccc32)C(=O)O[C@H](c2ccccc2)CNC1=O)N[C@H](CO)Cc1ccccc1	16µM*	-8	24	-47%	12µM*	15µM*
CCCCn1c(-c2ccc(S(=O)(=O)N3CCOCC3)cc2)csc1=Nc1ccccc1	-6%	x	x	0%	x	x
COc1cccc(C(=O)Oc2c(Sc3ccc(C)cc3)c(C)nn2C(C)(C)C)c1OC	13µM*	x	x	13µM*	x	x
CC(C)CC(NC(=O)c1ccc(Cl)cc1)C(=O)OCC(=O)c1ccc2c(c1)NC(=O)CO2 (stereo not drawn)	11µM*	-4	-86*	3.2µM*	10µM*	8.2µM*
O=C(CN1CCN(S(=O)(=O)c2ccc(F)cc2)CC1)Nc1cccc(C(F)(F)F)c1	-7%	u	-69*	-7%	-13%	-5%
CC1(C)COC(c2ccc(F)c([N+](=O)[O-])c2)=N1	-24%	-3	-102*	-4%	u	u
Cc1ccc(Nc2nc3ccccc3c(=O)[nH]2)cc1C	4%	1	14	11%	23%	2%
Cc1ccc(-n2c(=O)c3c(c4cc(C)ccc4n3C)n(CC(=O)N3CCCC3)c2=O)cc1	-32%	x	x	-12%	x	x
CSc1n[nH]c2nc3c(c(=O)n12)C1(CCCCC1)Cc1ccccc1-3	7%	-25	26	-7%	14%	17%
COc1cccc(NC(=O)CN(C)C(=O)c2cc(-c3ccccc3)nc3ccc(C)cc23)c1	11%	-6	-5	-5%	u	-11%
Cc1ccc(CN2CCC(CNC(=O)Nc3ccc(C)c(C)c3)C2)cc1 (stereo not drawn)	u	x	x	-78%	x	x
Cc1cccc(-n2ncc3c2CCCC3NC(=O)CC(F)(F)F)c1C (stereo not drawn)	0%	7	42	2%	-12%	-2%
CCNC(=S)NNC(=O)c1cc(-c2cccc(OC)c2)nc2ccccc12	-8%	-17	2	-35%	8%	5%
COc1cccc(NC(=O)CN(C)C(=O)c2cc(-c3cccc(Br)c3)nc3ccccc23)c1	u	-1	-55*	9%	u	-26%
Cc1ccc(C)c(Nc2c([N+](=O)[O-])c(=O)oc3ccccc23)c1	u	-8	-58*	-7%	-24%	-26%
COc1ccc(OC)c2c1C(=O)C(Cl)=C(Cl)C2=O	3.2µM*	-15	-117*	-103%	u	3.3µM*
CC(CCc1ccccc1)NC(=O)CCC(=O)N1CCC(C(N)=O)CC1 (stereo not drawn)	-3%	11	-10	-5%	-2%	0%
O=C(OCC(O)C(O)C(O)COC(=O)c1ccccc1)c1ccccc1 (stereo not drawn)	-1%	4	0	0%	0%	1%
COc1cc(/C=N\NC(=O)c2ccccc2F)ccc1Oc1ccc([N+](=O)[O-])cn1	-25%	-14	-12	3%	21µM*	7.3µM*
O=C(NCCc1ccc(F)cc1)C1CCCCC1	-11%	5	0	-15%	21%	9%
